# Experimental data as given in PubChem BioAssay (EPA / NIEHS).
# Some compounds were tested as several samples or in several runs, with calls that do not always agree. Active and inactive are the calls of the source. How the source made its calls: active means hit-call score of the fitted dose curve at least 0.9, where 1 is the maximum; inactive means score below 0.9.
# Assays:
# [1] = CEETOX_H295R_PROG: CeeTox H295R High-throughput Steroidogenesis Assay for Progesterone (PROG) (AID 2283442); details: actives raise or lower the signal;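 on AC50: human H295R adrenal cells primed with 10 µM forskolin before dosing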
# In short: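 Progesterone secreted by human H295R cells was measured by LC-MS/MS following 48 h chemical exposure at 0.1% DMSO, preceded by 48 h forskolin (10 uM) stimulation. Same-well MTT viability; cytotoxic concentrations diluted 10- or 100-fold and retested.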
# [2] = read-out: Tumor necrosis factor receptor superfamily member 6 (Homo sapiens) (UniProt P25445); test: LTEA_HepaRG_FAS: Life Technologies and Expression Analysis (LTEA) Assay for Fas cell surface death receptor (FAS) using HepaRG (AID 2283447); details: mRNA level, 48 h; actives raise or lower the signal
# In short: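 Differentiated HepaRG cells in serum-free induction medium were exposed 48 h to 8 half-log concentrations up to 100 uM in 0.5% DMSO, in duplicate. FAS mRNA was measured by qRT-PCR normalised to ACTB, GAPDH and POLR2A; bidirectional fit versus DMSO.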
# [3] = read-out: Fatty acid synthase (Homo sapiens) (UniProt P49327); test: LTEA_HepaRG_FASN: Life Technologies and Expression Analysis (LTEA) Assay for Fatty Acid Synthase (FASN) using HepaRG (AID 2283448); details: mRNA level, 48 h; actives raise or lower the signal;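 on AC50: differentiated human HepaRG liver cells in serum-free induction medium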
# In short: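 Differentiated HepaRG cells in serum-free induction medium exposed 48 h in duplicate to eight half-log concentrations, top 100 uM, 0.5% DMSO. FASN mRNA by qRT-PCR normalised to ACTB, GAPDH, POLR2A; bidirectional fit versus DMSO.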
# [4] = read-out: Cyclin D2 (CCND2), CCND2 (gene 894); test: LTEA_HepaRG_CCND2: Life Technologies and Expression Analysis (LTEA) Assay for Cyclin D2 (CCND2) using HepaRG (AID 2283449); details: mRNA level, 48 h; actives raise or lower the signal;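 further: CCND2 transcript measured by TaqMan qRT-PCR and normalised to three housekeeping genes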
# In short: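 Chemicals in 0.5% DMSO, eight half-log concentrations from 100 uM top, were applied in duplicate for 48 h to human HepaRG cells in serum-free induction medium. CCND2 mRNA by TaqMan qRT-PCR, normalised to ACTB/GAPDH/POLR2A; bidirectional fit versus DMSO.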
# [5] = read-out: catalase (CAT), CAT (gene 847); test: LTEA_HepaRG_CAT: Life Technologies and Expression Analysis (LTEA) Assay for catalase (CAT) using HepaRG (AID 2283452); details: mRNA level, 48 h; actives raise or lower the signal;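 on AC50: TaqMan qRT-PCR signal normalized to ACTB GAPDH and POLR2A housekeeping genes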
# In short: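 HepaRG cells in serum-free induction medium, 0.5% DMSO vehicle, exposed 48 h in duplicate over 8 half-log concentrations from 100 uM. CAT mRNA measured by qRT-PCR, normalized to ACTB, GAPDH, POLR2A; bidirectional fit versus DMSO.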
# [6] = read-out: flavin-containing dimethylaniline monooxygenases 3 (FMO3), FMO3 (gene 2328); test: LTEA_HepaRG_FMO3: Life Technologies and Expression Analysis (LTEA) Assay for flavin-containing dimethylaniline monooxygenases 3 (FMO3) using HepaRG (AID 2283453); details: mRNA level, 48 h; actives raise or lower the signal;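 on AC50: differentiated human HepaRG liver cells in serum-free induction medium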
# In short: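 Differentiated HepaRG cells in serum-free induction medium, exposed 48 h in duplicate to 8 half-log concentrations up to 100 uM in 0.5% DMSO. FMO3 mRNA by qRT-PCR, normalized to ACTB, GAPDH, POLR2A; bidirectional fit vs DMSO.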
# [7] = CEETOX_H295R_CORTISOL: CeeTox H295R High-throughput Steroidogenesis Assay for Cortisol (AID 2283438); details: actives raise or lower the signal;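 further: cortisol secreted into medium quantified by LC-MS/MS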
# In short: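 Forskolin-primed H295R cells (10 uM, 48 h) treated 48 h with test chemical in 0.1% DMSO. Cortisol in medium quantified by MTBE extraction and HPLC-MS/MS; bidirectional fit vs DMSO, MTT viability in same wells.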
# [8] = CEETOX_H295R_DOC: CeeTox H295R High-throughput Steroidogenesis Assay for DOC (AID 2283439); details: actives raise or lower the signal
# In short: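 H295R cells prestimulated 48 h with 10 uM forskolin, then exposed 48 h to test chemical (0.1% DMSO final). Medium 11-deoxycorticosterone measured by HPLC-MS/MS after MTBE extraction; bidirectional fit vs DMSO, viability checked by MTT in same wells.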
# [9] = CEETOX_H295R_ESTRADIOL: CeeTox H295R High-throughput Steroidogenesis Assay for Estradiol (AID 2283440); details: actives raise or lower the signal;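 further: estradiol secreted into medium quantified by LC-MS/MS after dansyl derivatisation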
# In short: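 Estradiol in spent medium measured by LC-MS/MS after dansyl chloride derivatisation. Forskolin-primed (10 uM, 48 h) human adrenal H295R cells received test chemical 48 h at 0.1% DMSO; concentrations lowered until MTT viability >/=70%.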
# [10] = CEETOX_H295R_ESTRONE: CeeTox H295R High-throughput Steroidogenesis Assay for Estrone (AID 2283441); details: actives raise or lower the signal;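 further: estrone secreted into medium measured by LC-MS/MS after dansyl derivatization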;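 on AC50: human adrenal H295R cells prestimulated with forskolin for two days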
# In short: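 H295R cells prestimulated 48 h with 10 uM forskolin, then exposed 48 h to chemicals in 0.1% DMSO final; estrone in medium extracted with MTBE, dansyl-derivatized, quantified by HPLC-MS/MS; bidirectional fitting versus DMSO, viability by MTT.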
# Sequence of Fatty acid synthase (Homo sapiens) (P49327 whole entry, looked up): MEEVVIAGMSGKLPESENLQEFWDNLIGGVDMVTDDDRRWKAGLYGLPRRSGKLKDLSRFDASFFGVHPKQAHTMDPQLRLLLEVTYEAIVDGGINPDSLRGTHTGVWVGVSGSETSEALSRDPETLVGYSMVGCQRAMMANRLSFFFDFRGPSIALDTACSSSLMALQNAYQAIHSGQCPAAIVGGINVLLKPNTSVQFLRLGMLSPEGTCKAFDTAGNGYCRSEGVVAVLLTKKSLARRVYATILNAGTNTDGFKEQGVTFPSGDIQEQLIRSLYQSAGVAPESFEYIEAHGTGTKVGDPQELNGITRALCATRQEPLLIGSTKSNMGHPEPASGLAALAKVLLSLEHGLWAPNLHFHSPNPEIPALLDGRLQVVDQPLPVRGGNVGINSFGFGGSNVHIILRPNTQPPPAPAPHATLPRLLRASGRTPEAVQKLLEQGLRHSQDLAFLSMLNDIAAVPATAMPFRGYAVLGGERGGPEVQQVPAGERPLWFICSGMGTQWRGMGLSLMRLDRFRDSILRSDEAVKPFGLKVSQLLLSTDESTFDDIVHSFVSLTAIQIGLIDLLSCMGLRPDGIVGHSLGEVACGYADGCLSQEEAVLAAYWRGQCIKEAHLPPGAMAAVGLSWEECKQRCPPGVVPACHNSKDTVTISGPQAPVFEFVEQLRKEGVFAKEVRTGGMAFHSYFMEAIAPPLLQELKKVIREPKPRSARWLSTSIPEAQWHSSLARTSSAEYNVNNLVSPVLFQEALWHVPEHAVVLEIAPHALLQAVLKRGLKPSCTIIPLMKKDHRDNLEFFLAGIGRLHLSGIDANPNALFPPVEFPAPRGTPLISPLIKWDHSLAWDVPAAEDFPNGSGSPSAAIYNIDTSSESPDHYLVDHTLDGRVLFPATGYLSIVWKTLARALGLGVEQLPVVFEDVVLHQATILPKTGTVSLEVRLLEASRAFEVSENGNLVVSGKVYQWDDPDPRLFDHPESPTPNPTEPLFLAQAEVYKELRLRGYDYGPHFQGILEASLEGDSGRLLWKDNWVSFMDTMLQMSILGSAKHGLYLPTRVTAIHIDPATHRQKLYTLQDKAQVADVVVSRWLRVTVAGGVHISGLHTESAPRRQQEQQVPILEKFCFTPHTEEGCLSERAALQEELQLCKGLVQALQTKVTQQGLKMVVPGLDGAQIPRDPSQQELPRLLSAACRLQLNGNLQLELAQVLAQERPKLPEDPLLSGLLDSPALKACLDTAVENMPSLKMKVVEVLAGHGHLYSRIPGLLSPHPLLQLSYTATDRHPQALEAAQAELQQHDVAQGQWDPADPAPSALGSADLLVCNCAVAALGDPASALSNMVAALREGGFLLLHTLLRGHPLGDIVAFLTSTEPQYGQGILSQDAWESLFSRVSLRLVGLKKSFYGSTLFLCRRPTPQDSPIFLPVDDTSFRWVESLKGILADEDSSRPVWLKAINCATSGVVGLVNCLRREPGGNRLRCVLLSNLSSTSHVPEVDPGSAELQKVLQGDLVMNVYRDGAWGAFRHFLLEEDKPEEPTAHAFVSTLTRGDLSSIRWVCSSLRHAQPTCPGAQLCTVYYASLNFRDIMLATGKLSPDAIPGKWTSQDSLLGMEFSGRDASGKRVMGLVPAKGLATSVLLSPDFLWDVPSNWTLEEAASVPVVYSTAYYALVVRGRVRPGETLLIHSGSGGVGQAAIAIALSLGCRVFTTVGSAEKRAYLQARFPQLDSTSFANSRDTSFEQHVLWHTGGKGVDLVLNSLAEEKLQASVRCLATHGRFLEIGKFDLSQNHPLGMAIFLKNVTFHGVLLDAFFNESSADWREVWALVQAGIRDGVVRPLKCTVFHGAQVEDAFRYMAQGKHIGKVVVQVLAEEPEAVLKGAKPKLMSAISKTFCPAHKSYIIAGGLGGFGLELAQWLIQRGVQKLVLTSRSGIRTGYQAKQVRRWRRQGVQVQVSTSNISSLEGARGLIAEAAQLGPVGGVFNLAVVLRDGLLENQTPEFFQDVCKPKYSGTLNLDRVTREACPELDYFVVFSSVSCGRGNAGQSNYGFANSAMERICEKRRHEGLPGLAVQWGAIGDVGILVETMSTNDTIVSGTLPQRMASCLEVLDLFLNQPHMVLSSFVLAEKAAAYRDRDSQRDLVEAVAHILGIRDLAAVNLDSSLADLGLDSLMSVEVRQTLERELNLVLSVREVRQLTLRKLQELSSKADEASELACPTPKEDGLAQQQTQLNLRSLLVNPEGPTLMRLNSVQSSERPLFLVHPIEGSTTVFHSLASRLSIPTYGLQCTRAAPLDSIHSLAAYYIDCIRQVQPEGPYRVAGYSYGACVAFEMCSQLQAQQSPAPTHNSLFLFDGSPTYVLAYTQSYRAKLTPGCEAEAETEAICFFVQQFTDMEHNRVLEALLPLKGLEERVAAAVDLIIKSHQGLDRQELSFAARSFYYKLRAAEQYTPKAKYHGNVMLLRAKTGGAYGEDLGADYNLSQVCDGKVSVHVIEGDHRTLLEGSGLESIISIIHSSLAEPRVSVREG
compound,measurement,setting,value
C[C@@H]1C[C@@H]([C@H](O)CC2CC(=O)NC(=O)C2)C(=O)[C@@H](C)C1,outcome,[1],inactive
same,outcome,[2],inactive
same,AC50,[3],4.28 µM (active)
same,outcome,[4],inactive
same,AC50,[5],12.4 µM (active)
same,AC50,[6],25.9 µM (active)
O=C(Cc1ccccc1)c1ccccc1,outcome,[7],inactive
same,outcome,[8],inactive
same,AC50,[1],45.9 µM (active)
C1CCC(NC2CCCCC2)CC1,outcome,[7],inactive
same,outcome,[8],inactive
same,AC50,[1],12.7 µM (active)
C=CC(=O)N(C)C,outcome,[7],inactive
same,outcome,[8],inactive
same,outcome,[9],inactive
same,outcome,[10],inactive
same,outcome,[1],inactive
CC1(C)CCC(Cc2ccc(Cl)cc2)C1(O)Cn1cncn1 (centres undefined),AC50,[1],0.0359 µM (active)
CCOP(=S)(OCC)SCCS(=O)(=O)CC,outcome,[7],inactive
same,outcome,[8],inactive
same,outcome,[9],inactive
same,outcome,[10],inactive
same,AC50,[1],19.2 µM (active)
Fc1ccc(C2(Cn3cncn3)OC2c2ccccc2Cl)cc1 (centres undefined),AC50,[7],3.04 µM (active)
same,AC50,[8],2.08 µM (active)
same,AC50,[9],1.5 µM (active)
same,AC50,[10],2.03 µM (active)
same,outcome,[1],inactive
O=C(Nc1ccc2[nH]ccc2c1)c1cc2cc(F)ccc2n1Cc1cccc(F)c1,AC50,[7],4.26 µM (active)
same,AC50,[8],0.522 µM (active)
same,outcome,[9],inactive
same,outcome,[10],inactive
same,AC50,[1],4.84 µM (active)
same,outcome,[2],inactive
same,AC50,[3],24.3 µM (active)
same,AC50,[5],25.1 µM (active)
same,AC50,[6],26.3 µM (active)
CCOP(=S)(OCC)SCSP(=S)(OCC)OCC,outcome,[7],inactive
same,AC50,[8],1.37 µM (active)
same,outcome,[9],inactive
same,outcome,[10],inactive
same,AC50,[1],4.53 µM (active)
same,outcome,[2],inactive
same,AC50,[3],90.8 µM (active)
same,outcome,[4],inactive
same,outcome,[5],inactive
same,outcome,[6],inactive
C(=NC1CCCCC1)=NC1CCCCC1,outcome,[9],inactive
same,outcome,[10],inactive
same,outcome,[1],inactive
COP(=O)(OC)O/C(=C\Cl)c1cc(Cl)c(Cl)cc1Cl,outcome,[1],inactive
CN(CCCC(=O)c1cccnc1)N=O,outcome,[7],inactive
same,outcome,[8],inactive
same,outcome,[1],inactive
CC12CC1(C)C(=O)N(c1cc(Cl)cc(Cl)c1)C2=O (centres undefined),outcome,[7],inactive
same,outcome,[8],inactive
same,outcome,[1],inactive
same,outcome,[2],inactive
same,AC50,[3],5.61 µM (active)
same,outcome,[4],inactive
same,outcome,[5],inactive
same,outcome,[6],inactive
C[C@]12CCC(=O)C[C@@H]1CC[C@@H]1[C@@H]2CC[C@]2(C)[C@@H](O)CC[C@@H]12,AC50,[1],1.08 µM (active)
same,outcome,[2],inactive
same,outcome,[3],inactive
same,outcome,[4],inactive
same,outcome,[5],inactive
same,outcome,[6],inactive
NNC(=S)NN,outcome,[9],inactive
same,outcome,[10],inactive
same,AC50,[1],50 µM (active)
Oc1ccc(-c2ccccc2)cc1,outcome,[7],inactive
same,outcome,[8],inactive
same,outcome,[10],inactive
CCCCCCCCC(=O)NCc1ccc(O)c(OC)c1,outcome,[7],inactive
same,outcome,[8],inactive
same,outcome,[9],inactive
same,outcome,[10],inactive
same,outcome,[1],inactive
O=C(O)C(Cl)(Cl)Cl,outcome,[2],inactive
same,outcome,[3],inactive
same,outcome,[4],inactive
same,AC50,[5],0.207 µM (active)
same,outcome,[5],inactive
same,outcome,[6],inactive
COc1cc(-c2ccc(N)c(OC)c2)ccc1N,AC50,[1],35.4 µM (active)
same,outcome,[1],inactive
same,outcome,[2],inactive
same,AC50,[3],55.6 µM (active)
same,outcome,[3],inactive
same,outcome,[4],inactive
same,outcome,[5],inactive
same,AC50,[6],72.6 µM (active)
same,outcome,[6],inactive
Nc1ccc(-c2ccc(N)c(Cl)c2)cc1Cl,outcome,[7],inactive
same,outcome,[8],inactive
same,outcome,[9],inactive
same,outcome,[10],inactive
same,outcome,[1],inactive
CC(C)OC(=O)Nc1ccccc1,outcome,[1],inactive
C[C@]12CC[C@H](O)CC1=CC[C@@H]1[C@@H]2CC[C@]2(C)C(=O)CC[C@@H]12,AC50,[7],7.72 µM (active)
same,outcome,[8],inactive
same,outcome,[9],inactive
same,outcome,[10],inactive
same,outcome,[1],inactive
CCOP(=S)(OCC)Oc1nc(Cl)c(Cl)cc1Cl,AC50,[7],81.6 µM (active)
same,outcome,[8],inactive
same,outcome,[9],inactive
same,outcome,[10],inactive
same,AC50,[1],39.3 µM (active)
same,outcome,[2],inactive
same,outcome,[3],inactive
same,outcome,[5],inactive
same,outcome,[6],inactive
